Screening results from PubChem BioAssay.
Gli-Sufu antag: Gli-Sufu pathway antagonists, primary screen, luciferase luminescence, Sufu-KO-LIGHT cells, uHTS. Sufu-KO-LIGHT fibroblasts, Gli luciferase reporter luminescence. inhibition, % at 5 µM. actives 0.74% (n = 340,000). AID 588413, 2011;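 active = inhibition above about 55%, limit read from the data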;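 also: 0% = DMSO-treated cells and 100% = wells with medium but no cells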
GalR3 antag: GalR3 antagonists in HEK293 cells, primary screen, cell-based, fluorescence readout; Galanin receptor type 3 (Homo sapiens), O60755; HEK293 GalR3-CNG cAMP membrane potential fluorescence; galR3 body fused to GalR1 C-terminus; inhibition, % at 3 µM; actives 0.44% (n = 360,000); AID 651719, 2012;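 active = inhibition above the screen-wide average plus 3 SD, cut at about 13% in these data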;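 also: forskolin and galanin both at EC90 stimulate the cells; cAMP rise reported by CNG channel membrane potential dye signal; 0% = forskolin plus galanin with DMSO and 100% = forskolin alone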
NR2F2 inh: NR2F2 transcriptional activity inhibitors, primary screen, cell-based, luciferase reporter, HEK293T, luminescence; actives 0.7% (n = 370,000); inhibition, % at 8.6 µM; HEK293T NGFI-A luciferase reporter; AID 686940, 2013;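 active = inhibition above a per-plate cutoff, mean inhibition of test wells between control levels plus 3 SD, cut at about 38% in these data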;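 also: cells cotransfected with COUP-TFII expression vector driving the NGFI-A reporter; 0% = median of COUP-TF2 test wells and 100% = reporter-only cells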
Target sequence (P24468 whole entry, looked up): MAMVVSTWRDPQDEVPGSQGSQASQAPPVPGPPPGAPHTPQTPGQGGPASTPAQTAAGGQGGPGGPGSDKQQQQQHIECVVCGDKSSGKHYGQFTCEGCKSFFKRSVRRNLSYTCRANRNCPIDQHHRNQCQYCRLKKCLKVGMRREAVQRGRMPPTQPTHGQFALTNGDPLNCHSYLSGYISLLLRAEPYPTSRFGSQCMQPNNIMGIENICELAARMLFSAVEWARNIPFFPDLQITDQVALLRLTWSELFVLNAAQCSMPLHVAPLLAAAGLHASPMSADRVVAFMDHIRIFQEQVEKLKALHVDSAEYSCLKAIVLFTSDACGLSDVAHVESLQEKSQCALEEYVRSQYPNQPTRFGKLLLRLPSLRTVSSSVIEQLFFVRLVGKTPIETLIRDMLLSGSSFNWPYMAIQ
697 NFkB inh: inhibitors of PMA/ionomycin-induced NF-kB reporter, 697 cells, primary screen, B-cell NF-kB inhibitor project, cell-based, luminescence, uHTS | 697 B-cell NF-kB luciferase reporter, 16 h | inhibition, % at 4 µM | actives 0.33% (n = 330,000) | AID 435022, 2010; in the data active = inhibition above about 35%
Jurkat NFkB inh: inhibitors of induced NF-kB luciferase reporter, primary screen, TCR NF-kB activation inhibitor project, cell-based, luminescence, uHTS. Jurkat, PMA/ionomycin-induced NF-kB luciferase reporter. inhibition, % at 4 µM. actives 0.53% (n = 330,000); in the data active = inhibition above about 50%
Gal4-VP16 ctr: Gal4-VP16 luciferase reporter inhibitors, counter-screen for COUP-TFII antagonist project, cell-based, luminescence, HEK293. AID 687007, 2013. actives 25% (n = 2,500). shares compounds with NR2F2 inh. inhibition, % at 8.5 µM; in the data active = inhibition above about 13%
COUP-TFII conf: NR2F2 transcriptional activity inhibitors, confirmation, cell-based, luciferase reporter, HEK293, triplicate; shares compounds with NR2F2 inh; HEK293 NGFI-A luciferase reporter, luminescence; inhibition, % at 8.5 µM; actives 45% (n = 2,500);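 active = mean inhibition over three repeats above a set limit taken from the earlier primary screen, cut at about 38% in these data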;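 also: 100% = cells given the luciferase reporter alone without the COUP-TF2 vector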
* hit, by the source's call; . = no result given. Shown are actives, neighbours in structure and some others; about 2% of the full set was active somewhere.

SMILES	Gli-Sufu antag	GalR3 antag	NR2F2 inh	697 NFkB inh	Jurkat NFkB inh	Gal4-VP16 ctr	COUP-TFII conf
Nc1nc2cc3c(cc2cc1C(=O)NCCc1c[nH]c2ccccc12)OCO3	.	4.0	65.8*	.	.	-1.9	52.1*
Nc1c(C(=O)N2CCN(c3ccccc3)CC2)nnn1Cc1ccc(Cl)cc1	.	.	-4.5	.	.	.	.
COC(=O)C1CCCN(C(=O)C(Cc2ccc3c(c2)OCO3)NC(C)=O)C1 (stereo not given)	.	.	8.5	.	.	.	.
Cc1ccc(S(=O)(=O)N(C)c2ccc(C(=O)N3CCN(Cc4ccc5c(c4)OCO5)CC3)cc2)cc1	14.0	-6.6	56.5*	17.0	36.9	5.4	39.1*
CN(c1ccccc1)S(=O)(=O)c1ccc(Cl)c(C(=O)Nc2ccncc2)c1	21.1	-4.2	40.5*	-32.2	1.8	1.4	1.5
Cc1cc(C2=NNC(=NC3CC3)SC2)c(C)n1-c1ccccc1	90.5*	-5.2	52.4*	.	.	70.6*	106.0*
CC1CCN(c2ccc(-c3cccc(NC(=O)C(F)(F)F)c3)nn2)CC1	43.6	-7.7	40.6*	-93.2	-0.6	-0.6	32.9
Cc1ccc(CNC(=O)C(=O)NCC2OCCN2S(=O)(=O)c2ccc(Br)cc2)cc1 (stereo not given)	5.9	-4.0	47.6*	-24.2	6.6	-1.7	12.2
CN(C)S(=O)(=O)N1CCc2ccc(NC(=O)c3ccc(C(F)(F)F)cc3)cc2C1	-16.6	10.8	56.0*	-22.9	11.8	-47.2	28.9
Clc1ccc([C@H]2OC[C@@]3(CNCCN4CCOCC4)CS[C@H](c4ccc(Cl)cc4)N23)cc1	.	.	-28.0	.	.	.	.
Nn1c(SCc2ccc(Br)cc2)nnc1-c1n[nH]c2c1CCC2	.	.	-0.5	.	.	.	.
O=C(Nc1cccc(S(=O)(=O)N2CCCCCC2)c1)c1ccc(Cl)nc1	7.3	-4.3	40.7*	-18.5	9.6	-2.1	5.2
CC(=O)OCC(=O)N1N=C(c2ccc3ccccc3c2)CC1c1ccccc1 (stereo not given)	-27.9	-3.9	-18.3	-39.0	-54.3	.	.
c1ccc(OCc2nnc(SCc3nc4ccccc4[nH]3)n2-c2ccccc2)cc1	.	.	14.7	.	.	.	.
COc1ccccc1NC(=O)c1c(Nc2ccccc2C)sc(C(=O)Nc2cccc(Cl)c2)c1N	8.0	2.6	38.4*	4.0	3.3	3.8	60.9*
O=C(Nc1cccc(S(=O)(=O)N2CCCCCC2)c1)C1CCN(C(=O)c2ccc(Cl)cc2)CC1	19.1	1.8	42.4*	-3.9	33.7	-2.6	8.6
O=C(Nc1cccc(O)c1)c1cc(-c2ccc3c(c2)OCO3)on1	-152.2	-8.1	43.1*	-100.1	-27.9	-2.4	16.0
Cc1ccc(C)c2sc(NC(=O)CN3C(=O)CCC3=O)nc12	-16.0	2.3	15.2	12.1	-6.3	.	.
CCC(Sc1nc(=O)cc(N)n1-c1ccccc1)C(=O)Nc1cc(C)on1 (stereo not given)	0.6	-3.6	-3.8	9.1	0.6	.	.
COc1ccc(-c2coc3c(C(=O)NCC4CCOCC4)cccc23)c(C)c1	.	-6.3	42.3*	.	.	-2.7	16.7
CC(=O)CC[C@H]1CC[C@]2(CCCN(C(=O)C(C)(C)C)C2)O1	.	.	0.2	.	.	.	.
CC(C)(C)c1ccc(-c2cn(C[C@H](Cc3ccccc3)n3c(=O)c4ccccc4n3Cc3ccccc3)nn2)cc1	.	.	12.1	.	.	.	.
NC1=[N+](Cc2ccccc2)C(Cc2ccccc2)C2C(=C3CCCCC3n3c(=O)n(-c4ccccc4)c(=O)n32)N1 (stereo not given)	.	.	2.8	.	.	.	.
CCCCOCCCNC(=O)C[C@@H]1C(=O)N(Cc2ccc(OC)cc2)C2=CCN(C(=O)OC(C)(C)C)C[C@]21C(=O)OCC	.	.	7.5	.	.	.	.
Cc1ccccc1Nc1nc(N)nc(COC(=O)c2cccn2C)n1	-82.8	1.0	-49.1	-56.8	-50.8	.	.
